The values below come from PubChem BioAssay AID652058 (Broad Institute, 2013).

Screen size: about 1,200 compounds; about 870 (72%) were called active. Roughly 3% stayed inconclusive and do not appear here. So high a share suggests a set chosen from earlier hits. A selection follows. Results with a measured potency or affinity are listed apart. A number with no mark means an inactive call.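 Rule for the calls: active = every test run fits a falling curve whose half-maximal concentration is at most twice the top valid dose; inconclusive = runs disagree, or flat 30 to 70% inhibition, or poor fit; inactive = every run inactive: flat, rising or weaker potency.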

This assay can be described thus: ZM109 Env clade C HIV-1 fusion inhibitors, dose response, HeLa effector, CEM target cells, luciferase, cherry-pick (AID 652058).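 Note: 0% = neutral control wells and -100% = maraviroc 300 nM wells.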 The conditions noted are these: HeLa Env/CEM cell fusion, 16-24 h; series mostly up to 35 µM.
With `O=C(c1ccc(Cl)cc1)N1CCCCC(Sc2nnc(-c3ccc4c(c3)OCO4)o2)C1=O` (stereo not drawn), the activity change, negative = inhibition entry is “inactive”. As for `COc1cccc(S(=O)(=O)N[C@H]2CC[C@H](CC(=O)NCc3ccncc3)O[C@@H]2CO)c1`, the entry is “inactive”; as for `O=C(C[C@H]1C[C@H]2c3cc(NC(=O)Cc4ccncc4)ccc3O[C@H]2[C@@H](CO)O1)NCc1ccncc1`, “inactive”; as for `Cn1c(-c2ccc(Cl)cc2)ccc(C#N)c1=O`, “inactive”.

Consider `Cc1onc(-c2ccccc2)c1C(=O)OCCOc1cccc(Cl)c1`, for which the activity change, negative = inhibition entry is “inactive”. As for `Cn1cccc1C(=O)OCC(=O)NCCc1ccc(S(N)(=O)=O)cc1`, the activity change, negative = inhibition entry was “inactive”. As for `Cn1c(=O)c2c(nc(NCCc3ccccc3)n2Cc2ccccc2)n(C)c1=O`, the activity change, negative = inhibition entry was “inactive”. As for `COc1ccc(S(=O)(=O)N2CCCCC2)cc1NC(=O)CCCOc1ccc(C)cc1`, the activity change, negative = inhibition result was “inactive”. For the compound `CCOC(=O)CN1CCCc2nc(C)c(C)cc21`, the activity change, negative = inhibition result is “inactive”. For the compound `COCc1[nH]nc2c1C(c1ccc(F)cc1)N(Cc1ccccc1)C2=O` (stereo not drawn), the activity change, negative = inhibition result was “inactive”. For the compound `CC(=O)Nc1ccc(C(=O)OCC(=O)NC(=O)NCc2ccccc2)cc1`, the activity change, negative = inhibition entry is “inactive”. The same measure for `CCN(CC)S(=O)(=O)c1cccc(NC(=O)c2ccc(-n3nc(C)cc3C)cc2)c1`: “inactive”; for `CCN(CC)S(=O)(=O)c1ccc(NC(=O)Nc2cccc(C(F)(F)F)c2)cc1`: “inactive”; for `CC(C)(C)c1ccc(-n2ncc3c2CCCC3NC(=O)CN2CCCC2=O)cc1` (stereo not drawn): “inactive”. The same measure for `C[C@H](CO)N1C[C@H](C)[C@H](CN(C)S(=O)(=O)c2ccccc2)Oc2cc(Br)ccc2S1(=O)=O`: “inactive”; for `CC(C)(C)c1ccc(OCCC(=O)Nc2cccc(S(=O)(=O)N3CCOCC3)c2)cc1`: “inactive”; for `CCc1nc(N2CCCCC2)c2oc3ccccc3c2n1`: “inactive”. As for `CCc1nc(N2CCCCC2C)c2oc3ccccc3c2n1` (stereo not drawn), the entry is “inactive”; as for `O=C1c2cccc(OCc3ccc(F)cc3)c2CCN1Cc1ccccc1`, “inactive”. Consider `NC(=S)c1ccc(OCCCc2ccccc2)cc1`, for which the activity change, negative = inhibition is 111% [at 8 µM].

Turning to `Nc1ncn([C@H]2C[C@H](O)[C@@H](CO)O2)c(=O)n1`, the activity change, negative = inhibition entry was “inactive”. With `Nc1nc2c(ncn2[C@@H]2O[C@H](C(=O)NCC(c3ccccc3)c3ccccc3)[C@@H](O)[C@H]2O)c(=O)[nH]1`, the activity change, negative = inhibition result is “inactive”. On to `O=S(=O)(NC1CC1)c1ccc(S(=O)(=O)N2CCCc3ccccc32)cc1`, for which the activity change, negative = inhibition result was “inactive”. For the compound `O=C(Cn1ncc2c(=O)oc3ccccc3c21)N1CCC(N2CCCCC2)CC1`, the activity change, negative = inhibition result is “inactive”.

On to `O=C(NCCc1ccccc1)c1ccc2c(c1)OCCO2`, for which the activity change, negative = inhibition result is “inactive”.

In the case of `O=C(CCNC(=O)c1ccc(Br)cc1)NNC(=O)COc1ccccc1F`, the activity change, negative = inhibition entry is “inactive”. As for `CC(=O)c1c(C)[nH]c(C(=O)OCCCCN2C(=O)c3ccccc3C2=O)c1C`, the activity change, negative = inhibition result was “inactive”. Turning to `CC(C)C#Cc1ccc2c(c1)O[C@@H](CN(C)C(=O)C1CCCCC1)[C@H](C)CN([C@H](C)CO)S2(=O)=O`, the activity change, negative = inhibition entry was “inactive”. As for `COc1ccc(-c2ccc3c(c2)[C@@H]2[C@@H](CCN2C(=O)NC2CCCC2)[C@H](CO)N3C)cc1`, the activity change, negative = inhibition entry is “inactive”.

Turning to `N#CCSc1nnc(-c2sc3ccccc3c2Cl)o1`, the activity change, negative = inhibition result is “inactive”. As to `C[C@@H]1CN([C@H](C)CO)S(=O)(=O)c2ccc(-c3ccccc3)cc2O[C@@H]1CN(C)Cc1ccccc1`, the activity change, negative = inhibition result was “inactive”. As to `CCOc1ccc(NC2c3ccccc3C(=O)N2Cc2ccco2)cc1` (stereo not drawn), the activity change, negative = inhibition result is “inactive”. As for `C[C@@H]1CN([C@H](C)CO)C(=O)c2cc(NC(=O)Nc3ccccc3)ccc2O[C@@H]1CN(C)S(=O)(=O)c1ccccc1`, the activity change, negative = inhibition result was “inactive”. `Cc1ccc(S(=O)(=O)N(C)C[C@H]2Oc3ccc(NC(=O)Nc4cccc5ccccc45)cc3C(=O)N([C@H](C)CO)C[C@@H]2C)cc1`: the activity change, negative = inhibition entry was “inactive”. As to `COc1ccccc1C#Cc1ccc([C@H]2[C@H](C#N)N(C(=O)C3CCCC3)[C@H]2CO)cc1`, the activity change, negative = inhibition entry was “inactive”. The same measure for `CCCCS(=O)(=O)N1CCN(C(=O)C(=O)c2cccc(C(F)(F)F)c2)CC1`: “inactive”; for `COc1ccc(C)cc1NC(=O)CCNS(=O)(=O)c1ccc2c(c1)CC(C)N2C(C)=O` (stereo not drawn): “inactive”; for `COc1ccc(NC(=O)C(=O)NCC2CCCN2S(=O)(=O)c2cccs2)cc1` (stereo not drawn): “inactive”. For the compound `O=C(Nc1ccc(C(=O)OC2CCCCC2)cc1)c1ccncc1`, the activity change, negative = inhibition entry is “inactive”. Consider `Cc1cccc(/C=N\Nc2cn[nH]c(=O)c2Cl)c1`, for which the activity change, negative = inhibition entry was “inactive”.

In the case of `COc1ccc(NC(=O)CN2CCC(C(N)=O)(N3CCCCC3)CC2)cc1`, the activity change, negative = inhibition result is “inactive”.

As for `O=C(CCN1CCCCC1)N[C@@H]1CC[C@@H](CCn2cc(-c3ccccc3)nn2)O[C@@H]1CO`, the activity change, negative = inhibition result is “inactive”. The same measure for `O=C(Nc1cccc(F)c1)N[C@H]1CC[C@@H](CCNS(=O)(=O)c2cccc(Cl)c2)O[C@H]1CO`: “inactive”. Consider `CN(C)Cc1cn(CC[C@@H]2CC[C@H](N)[C@H](CO)O2)nn1`, for which the activity change, negative = inhibition entry is “inactive”.

As to `O=C(Nc1cccc(F)c1)N[C@@H]1CC[C@H](CCNS(=O)(=O)c2cccc(Cl)c2)O[C@@H]1CO`, the activity change, negative = inhibition entry was “inactive”. As for `O=C(Cc1ccncc1)N[C@H]1CC[C@@H](CCn2cc(-c3ccccc3F)nn2)O[C@@H]1CO`, the entry is “inactive”; as for `COc1ccc(-c2cn(CC[C@H]3CC[C@H](NS(=O)(=O)c4ccccc4C)[C@H](CO)O3)nn2)cc1`, “inactive”. The same measure for `COc1ccc(-c2c(C)nn3c(C(F)(F)F)cc(C)nc23)cc1`: “inactive”.
